UGM FP inh: Mtb UDP-galactopyranose mutase inhibition | P9WIQ1 | purified UGM, fluorescence polarization probe displacement | inhibition, % at 10 µM | hit rate 0.06% among 320,000 | AID 504406; in the data active = inhibition above about 10%, passing the limit was not always enough
Target sequence (P9WIQ1 whole entry, looked up): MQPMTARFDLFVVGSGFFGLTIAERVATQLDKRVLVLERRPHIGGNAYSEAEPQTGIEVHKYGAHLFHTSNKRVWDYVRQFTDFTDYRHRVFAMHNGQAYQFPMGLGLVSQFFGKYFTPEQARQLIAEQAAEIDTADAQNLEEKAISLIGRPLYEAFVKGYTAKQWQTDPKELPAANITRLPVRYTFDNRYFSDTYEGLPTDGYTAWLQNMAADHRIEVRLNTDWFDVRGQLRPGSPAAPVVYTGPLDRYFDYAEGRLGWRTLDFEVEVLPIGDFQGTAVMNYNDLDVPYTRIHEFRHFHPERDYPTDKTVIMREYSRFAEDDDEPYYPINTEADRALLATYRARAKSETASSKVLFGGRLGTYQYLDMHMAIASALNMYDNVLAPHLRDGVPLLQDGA
GDH-TPI inh: GDH-TPI coupled enzyme inhibition counter-screen | GDH-TPI coupled enzyme counterscreen, NADH absorbance | hit rate 1.2% among 360,000 | inhibition, % at 4.8 µM; in the data active = inhibition above about 30%;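 also: 0% = DMSO wells and 100% = wells lacking the enzyme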
Mtb FBA inh: inhibits M. tuberculosis FBA enzyme. P9WQA3. purified M. tuberculosis FBA, fluorescence read-out. inhibition, % at 1 µM. hit rate 2.3% among 360,000. AID 588726; in the data active = inhibition above about 27%;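 also: 0% = vehicle and 100% = reference inhibitor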
Mtb betalactam: beta-lactam sensitization of Mtb H37Rv | inhibition, % at 25 µM | hit rate 0.27% among 330,000 | M. tuberculosis H37Rv growth with meropenem, percent inhibition; call rule not given here;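 also: growth measured after seven days incubation then overnight dye step; 0% = bacteria only wells and 100% = bacteria with antibiotic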
Rv3671c protease: Rv3671c (M. tuberculosis) protease inhibition | hit rate 0.048% among 320,000 | inhibition, % at 5.96 µM; in the data active = inhibition above about 38%;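 also: extracellular domain of Rv3671c used as enzyme; 0% = enzyme with DMSO and 100% = no enzyme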
Numbers without * were called inactive; / = no result shown; + = active, no number. Sampled rows, rich in hits. Any-hit rate of the full collection: about 3.5%.

SMILES	UGM FP inh	GDH-TPI inh	Mtb FBA inh	Mtb betalactam	Rv3671c protease
CSc1nc2c([nH]1)c(=S)n(C)c(=O)n2C	/	34*	1	/	/
C/C(=N\Nc1nnc2c3ccccc3n(C)c2n1)c1ccc(C)o1	1	19	0	2	4
CCOc1ccc(C(=O)Nc2nnc(NC(=S)Nc3ccccc3)s2)cc1	2	40*	-2	21	-40
Cc1cc(C)c2c(=N)c3ccccc3n(CCCCCCCCn3c4ccccc4c(=N)c4c(C)cc(C)nc43)c2n1	/	11	24	/	/
CCCCC(=O)Nc1ccccc1C(C)C	-3	/	/	8	1
Cc1noc(/C=C/N(C)C)c1S(=O)(=O)N1CCC(C(=O)NC(C)(C)C)CC1	-1	41*	-3	-9	3
COc1ccccc1C1c2[nH]c3ccccc3c2CCN1Cc1ccc(NC(C)=O)s1 (stereo not drawn)	1	32*	8	-7	10
Cn1c(C(=O)NCCC2=CCCCC2)cc2c(=O)n3ccccc3nc21	1	4	114*	2	-1
CCN(Cc1ccncc1)Cc1nc(CC2CC2)no1	-1	7	8	-1	7
Nc1cccc(N2C(=O)c3cccc4c(N)ccc(c34)C2=O)c1	29*	2	-10	-5	6
O=c1oc(-c2ccc(O)c(O)c2)cc2cc(O)cc(O)c12	/	32*	11	-1	-11
C=CCN(c1ccccc1)S(=O)(=O)c1cccc(C(=O)OCC(=O)NCCOC)c1	-3	14	3	-9	16
COc1ccc(N2CCN(C(=O)COC(=O)CNC(=O)c3ccc(C)cc3)CC2)cc1	-1	-1	1	-12	0
O=C(Nc1nnc([C@@H]2C[C@H](O)[C@@H](CO)O2)s1)Nc1cccc2c1CCCC2	/	9	1	/	/
C[C@H](O)CC(=O)O	1	16	5	-2	3
CN1c2cccc3cccc(c23)N(C)C1c1cccs1	2	13	-1	-11	8
Cn1c2ccc(Br)cc2c2nnc(SCC(=O)O)nc21	1	31*	-1	11	6
O=C1NC(=Nc2ccccc2Cl)S/C1=C\c1ccc(C(=O)O)cc1	1	41*	-2	0	-2
Oc1ccc(C=Nc2ccccc2-c2nc3ccccc3[nH]2)c(O)c1	1	33*	166*	1	5
COCCCNC(=S)N/N=C/c1ccc(O)cc1O	1	33*	2	-10	5
COC(=O)c1cc(S(=O)(=O)N2CCN(c3cccc(OC)c3)CC2)cn1C	-1	-5	-2	2	-1
CC1(C)OC2OC(C3COC(=O)O3)C(OC(=O)c3ccccc3)C2O1 (stereo not drawn)	/	7	-5	/	/
CCOC(=O)CC1(C)c2nc(NC(C)=O)sc2Cc2sc(NC(C)=O)nc21	/	/	161*	/	/
C#CCNC(=O)C1=C[C@H](c2cn(C(C)=O)c3ccccc23)[C@@H](CCCO)[C@H](OCC)O1	2	14	6	-2	1
CC1CCN(C(=O)C2CCCN(S(=O)(=O)c3ccc4c(c3)CC(C)N4C(=O)C3CC3)C2)CC1 (stereo not drawn)	-1	-14	0	-6	0
SMILES	UGM FP inh	GDH-TPI inh	Mtb FBA inh	Mtb betalactam	Rv3671c protease
Cc1ccc(S(=O)(=O)N2CCCCC2)cc1NC(=O)CNCc1ccco1	3	0	1	5	-5
Cc1cc(-c2nc3cc(F)ccc3s2)ccc1N	/	38*	/	/	/
O=C(CCC(=O)c1cccs1)Nc1ncccc1O	1	2	0	-2	16
COc1ccc(/C(=C\Nc2ccc(C)c(C)c2)C(C)=O)cc1OC	0	14	2	-5	-2
CC(C)OCCCn1c(-c2ccco2)nc2nc3ccccc3nc21	-1	36*	+	18	-3
Cc1cccn2c(=O)c(/C=C(\C#N)C(N)=O)c(N3CCN(Cc4ccc5c(c4)OCO5)CC3)nc12	0	16	33*	9	9
COc1ccc(/C=N/NC2=NS(=O)(=O)c3ccccc32)cc1OC(C)=O	4	32*	-1	9	-3
COC(=O)C1=CN(Cc2ccc(OC)c(OC)c2)C=C(C(=O)OC)C1c1cccc(OC)c1OC	1	11	140*	-1	-7
COc1ccc(C2=NN(C(=O)CCC(=O)O)C(c3cccs3)C2)cc1 (stereo not drawn)	-1	5	7	0	-1
N=C1/C(=C/c2ccco2)C(=O)N=C2SC(CC(=O)N3CCCC3)=NN12	1	31*	2	1	-4
COc1cccc(/C=N/NC(=O)c2[nH]c(C)c(C(=O)N/N=C/c3cccc(OC)c3O)c2C)c1O	0	43*	1	1	-24
CC(C)CNC(=O)COC(=O)c1ccc(F)cc1Cl	-3	0	-4	17	6
CCCCCCCn1c(=N)n(CC(O)c2ccco2)c2ccccc21 (stereo not drawn)	1	4	7	3	2
CCn1cc(C(=O)NCC(C)C)c(=O)c2cc(F)c(N3CCN(C(=O)c4ccco4)CC3)cc21	3	1	11	12	-5
Cc1cc([N+](=O)[O-])cc2c1NC(=O)C2(O)N1CCOCC1 (stereo not drawn)	-2	10	0	3	-9
COc1ccc(/C=C/c2nnc(NC(=O)C(C)(C)C)s2)cc1	0	52*	9	58	1
Cn1c(Cc2nc(-c3cnccn3)no2)nnc1SCC(=O)Nc1ccccc1	1	-3	-2	-9	-2
NC(=O)c1ccccc1NC(=O)/C=C/c1ccc(Cl)cc1	-1	-6	2	12	-8
Cc1cc2c(=O)n(NC(N)=O)c(C)nc2s1	0	-2	150*	-5	7
Cc1ccnc(N/C=C(/NC(=O)c2ccccc2)C(=O)NN)n1	-1	16	2	-3	6
COc1ccc(-c2ccc(C(=S)N3CCN(C(C)=O)CC3)o2)cc1	0	32*	7	27	-12
O=C(CSc1nnc(CNC(=O)c2c(F)cccc2Cl)o1)Nc1ccc2c(c1)OCO2	-3	-3	95*	-10	-1
CCCC(=O)Oc1ccc2c(C)cc(=O)oc2c1	0	5	+	79	2
CCOC(=O)C1CCN(C(=O)Nc2ccc3snnc3c2)CC1	-1	7	10	-18	-6
COc1ccc2[nH]c3c(=O)n(CCCN4CCOCC4)cnc3c2c1	0	22	157*	0	2
SMILES	UGM FP inh	GDH-TPI inh	Mtb FBA inh	Mtb betalactam	Rv3671c protease
CCOC(=O)c1cc2c(=O)n3cccc(C)c3nc2n(CCCOC)c1=NC(=O)c1cccnc1	1	20	+	0	2
CC(C)c1csc(CN2CCC(N3CCC(C(=O)NCC4CCCO4)CC3)CC2)n1 (stereo not drawn)	-3	-8	-1	5	4
CCCc1c(C)c2ccc(OCC(C)=O)cc2oc1=O	-1	4	124*	51	4
COc1ccc(-c2nc(CCNC(=O)c3ccco3)cs2)cc1OC	1	-10	26	-7	-2
Cc1ccc(C(=O)NNC(=O)CSc2nnc3c(n2)[nH]c2ccc(F)cc23)cc1	0	11	2	4	-2
CCOC(=O)c1cccc(S(=O)(=O)N(CCO)Cc2cc3cc(OC)c(OC)cc3[nH]c2=O)c1	0	27	1	-2	-4
CSc1ccc(C=NNc2ccc(S(=O)(=O)Nc3ccccc3C(=O)O)cc2[N+](=O)[O-])cc1	-2	-5	-5	45	9
CC(NC(=O)OC(C)(C)C)C(=O)Oc1ccc2ccc(=O)oc2c1 (stereo not drawn)	2	5	+	1	9
Cc1ccc(S(=O)(=O)NCC(=O)N/N=C/c2ccccc2O)cc1	-1	8	10	-1	10

Compound activity: PubChem, several laboratories
